Source: the supplement of paper PMC8728848
The full list was thinned out, with the strongest signals kept by preference.

What was measured:
Assay in all cases: glycan array binding signal (z-score within array); higher = stronger binding
Details in all cases: glycan notation: IUPAC condensed, linker removed; mutation: F63H
Fuc(a1-2)Gal(b1-3)GalNAc = target: Fuc(a1-2)Gal(b1-3)GalNAc
Method in brief: (§1)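 Negative Z-scores can be read as non-binding. The Z-score is calculated within each array and then averaged across arrays of one protein sequence at different concentrations or buffers and across linkers. Arrays, 3228 in all, were curated from the Consortium for Functional Glycomics database and kept only where the protein sequence was available.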

[1] = target: Fuc(a1-2)Gal(b1-3)GalNAc(b1-3)Gal(a1-4)Gal(b1-4)Glc
Method in brief: as §1

[2] = target: Fuc(a1-2)Gal(b1-3)GlcNAc(b1-3)Gal(b1-4)Glc
Method in brief: as §1

[3] = target: Fuc(a1-2)Gal(b1-3)GlcNAc(b1-3)[Neu5Ac(a2-6)Gal(b1-4)GlcNAc(b1-6)]Gal(b1-4)Glc
Method in brief: as §1

[4] = target: Fuc(a1-2)Gal(b1-4)GlcNAc(b1-3)Gal(b1-4)GlcNAc(b1-3)Gal(b1-4)GlcNAc
Method in brief: as §1

[5] = target: Fuc(a1-2)[GalNAc(b1-3)]Gal
Method in brief: as §1

Fuc(a1-3)GlcNAc = target: Fuc(a1-3)GlcNAc
Method in brief: as §1

[6] = target: Fuc(a1-3)[GalNAc(b1-4)]GlcNAc6S
Method in brief: as §1

Gal(a1-3)Gal = target: Gal(a1-3)Gal
Method in brief: as §1

Gal(a1-3)Gal(b1-4)GlcNAc = target: Gal(a1-3)Gal(b1-4)GlcNAc
Method in brief: as §1

[7] = target: Gal(a1-3)Gal(b1-4)GlcNAc(b1-6)GalNAc
Method in brief: as §1

[8] = target: Gal(a1-4)Gal(b1-4)GlcNAc(b1-2)Man(a1-3)[Gal(a1-4)Gal(b1-4)GlcNAc(b1-2)Man(a1-6)]Man(b1-4)GlcNAc(b1-4)GlcNAc
Method in brief: as §1

Gal(b1-3)Gal(b1-4)GlcNAc = target: Gal(b1-3)Gal(b1-4)GlcNAc
Method in brief: as §1

Gal(b1-3)GalNAc = target: Gal(b1-3)GalNAc
Method in brief: as §1

[9] = target: Gal(b1-3)GalNAc(a1-3)[Fuc(a1-2)]Gal(b1-4)Glc
Method in brief: as §1

[10] = target: Gal(b1-3)GalNAc(a1-3)[Fuc(a1-2)]Gal(b1-4)GlcNAc
Method in brief: as §1

[11] = target: Gal(b1-3)GalNAc(b1-4)Gal(b1-4)Glc
Method in brief: as §1

[12] = target: Gal(b1-3)GlcNAc(a1-3)Gal(b1-4)GlcNAc
Method in brief: as §1

[13] = target: Gal(b1-3)GlcNAc(b1-3)Gal(b1-4)GlcNAc(b1-3)Gal(b1-4)GlcNAc(b1-2)[Gal(b1-3)GlcNAc(b1-3)Gal(b1-4)GlcNAc(b1-3)Gal(b1-4)GlcNAc(b1-6)]Man(a1-6)[Gal(b1-3)GlcNAc(b1-3)Gal(b1-4)GlcNAc(b1-3)Gal(b1-4)GlcNAc(b1-2)Man(a1-3)]Man(b1-4)GlcNAc(b1-4)[Fuc(a1-6)]GlcNAc
Method in brief: as §1

[14] = target: Gal(b1-3)GlcNAc(b1-6)GalNAc
Method in brief: as §1

[15] = target: Gal(b1-4)GlcNAc(b1-2)Man(a1-3)[Gal(b1-4)GlcNAc(b1-2)Man(a1-6)][Gal(b1-4)GlcNAc(b1-4)]Man(b1-4)GlcNAc(b1-4)[Fuc(a1-6)]GlcNAc
Method in brief: as §1

[16] = target: Gal(b1-4)GlcNAc(b1-2)Man(a1-6)[GlcNAc(b1-2)Man(a1-3)]Man(b1-4)GlcNAc(b1-4)GlcNAc
Method in brief: as §1

[17] = target: Gal(b1-4)GlcNAc(b1-2)[Gal(b1-4)GlcNAc(b1-6)]Man(a1-6)[GlcNAc(b1-4)][Gal(b1-4)GlcNAc(b1-2)Man(a1-3)]Man(b1-4)GlcNAc(b1-4)GlcNAc
Method in brief: as §1

[18] = target: Gal(b1-4)GlcNAc(b1-2)[Gal(b1-4)GlcNAc(b1-6)]Man(a1-6)[GlcNAc(b1-4)][Gal(b1-4)GlcNAc(b1-2)[Gal(b1-4)GlcNAc(b1-4)]Man(a1-3)]Man(b1-4)GlcNAc(b1-4)[Fuc(a1-6)]GlcNAc
Method in brief: as §1

[19] = target: Gal(b1-4)GlcNAc(b1-3)Gal(b1-4)GlcNAc(b1-3)Gal(b1-4)GlcNAc(b1-2)Man(a1-3)[Gal(b1-4)GlcNAc(b1-3)Gal(b1-4)GlcNAc(b1-3)Gal(b1-4)GlcNAc(b1-2)Man(a1-6)]Man(b1-4)GlcNAc(b1-4)[Fuc(a1-6)]GlcNAc
Method in brief: as §1

[20] = target: Gal(b1-4)GlcNAc(b1-3)Gal(b1-4)GlcNAc(b1-3)Gal(b1-4)GlcNAc(b1-3)Gal(b1-4)GlcNAc(b1-3)Gal(b1-4)GlcNAc(b1-2)Man(a1-3)[Gal(b1-4)GlcNAc(b1-3)Gal(b1-4)GlcNAc(b1-3)Gal(b1-4)GlcNAc(b1-3)Gal(b1-4)GlcNAc(b1-3)Gal(b1-4)GlcNAc(b1-2)Man(a1-6)]Man(b1-4)GlcNAc(b1-4)[Fuc(a1-6)]GlcNAc
Method in brief: as §1

[21] = target: Gal(b1-4)GlcNAc(b1-3)Gal(b1-4)GlcNAc(b1-3)Gal(b1-4)GlcNAc(b1-3)Gal(b1-4)GlcNAc(b1-3)Gal(b1-4)GlcNAc(b1-3)Gal(b1-4)GlcNAc(b1-2)Man(a1-3)[Gal(b1-4)GlcNAc(b1-3)Gal(b1-4)GlcNAc(b1-3)Gal(b1-4)GlcNAc(b1-3)Gal(b1-4)GlcNAc(b1-3)Gal(b1-4)GlcNAc(b1-3)Gal(b1-4)GlcNAc(b1-2)Man(a1-6)]Man(b1-4)GlcNAc(b1-4)GlcNAc
Method in brief: as §1

[22] = target: Gal(b1-4)GlcNAc(b1-3)Gal(b1-4)GlcNAc(b1-3)GalNAc
Method in brief: as §1

[23] = target: Gal(b1-4)GlcNAc(b1-3)Gal(b1-4)GlcNAc(b1-3)[Gal(b1-4)GlcNAc(b1-3)Gal(b1-4)GlcNAc(b1-6)]GalNAc
Method in brief: as §1

[24] = target: Gal(b1-4)GlcNAc(b1-3)GalNAc
Method in brief: as §1

B1: AAL (Agrocybe aegerita), Q6WY08 (protein)
chain: MQGVNIYNISAGTSVDLAAPVTTGDIVTFFSSALNLNAGAGNPNNTTLNLFAENGAYLLHIAHRLQENVIIFNSRQPDGPWLVEQRVSDVANQFAGIDGKAMVTVFDHGDKYQVVINEKTVIQYTKQISGLTLSLSYNATEETSIFSTVVEAVTYTGLALEHHHHHH
glycan array binding signal (z-score) (Fuc(a1-2)Gal(b1-3)GalNAc): -0.198 | glycan array binding signal (z-score) [1]: -0.075 | glycan array binding signal (z-score) [2]: -0.394 | glycan array binding signal (z-score) [3]: 0.013 | glycan array binding signal (z-score) [4]: -0.151 | glycan array binding signal (z-score) [5]: -0.544 | glycan array binding signal (z-score) (Fuc(a1-3)GlcNAc): -0.394 | glycan array binding signal (z-score) [6]: -0.005 | glycan array binding signal (z-score) (Gal(a1-3)Gal): -0.04 | glycan array binding signal (z-score) (Gal(a1-3)Gal(b1-4)GlcNAc): -0.342 | glycan array binding signal (z-score) [7]: -0.072 | glycan array binding signal (z-score) [8]: 0.969 | glycan array binding signal (z-score) (Gal(b1-3)Gal(b1-4)GlcNAc): -0.287 | glycan array binding signal (z-score) (Gal(b1-3)GalNAc): -0.177 | glycan array binding signal (z-score) [9]: -0.298 | glycan array binding signal (z-score) [10]: -0.341 | glycan array binding signal (z-score) [11]: -0.435 | glycan array binding signal (z-score) [12]: 0.927 | glycan array binding signal (z-score) [13]: 0.029 | glycan array binding signal (z-score) [14]: 0.316 | glycan array binding signal (z-score) [15]: -0.332 | glycan array binding signal (z-score) [16]: -0.263 | glycan array binding signal (z-score) [17]: 4.37 | glycan array binding signal (z-score) [18]: -0.265 | glycan array binding signal (z-score) [19]: 1.22 | glycan array binding signal (z-score) [20]: -0.033 | glycan array binding signal (z-score) [21]: 0.376 | glycan array binding signal (z-score) [22]: -0.163 | glycan array binding signal (z-score) [23]: 0.226 | glycan array binding signal (z-score) [24]: -0.105
